# Bioassay records from PubChem.
# SW480 rerep: inducers of DNA re-replication in SW480 colon cancer cells. 340,000 tested, 1.8% active. Potency, µM (doses to about 46.1 µM), usual class: activators. SW480 DNA re-replication, Hoechst DNA content imaging, 48 h. AID 624297; further: nearly all actives have a fitted effect of over 55% in size
#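 Quantitative HTS format with DMSO vehicle controls; 48 hr drug incubation at 37 C, then 40 min Hoechst staining and scanning imager measurement at 405 nm excitation.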
# A-T KAP1 phos: potential ataxia-telangiectasia treatments restoring KAP-1 phosphorylation | 320,000 tested, 0.19% active | F2112 A-T fibroblasts, KAP-1 phosphorylation AlphaLISA; neocarzinostatin DNA damage 30 min before lysis | Potency, µM (series often up to 57.5 µM), hits mostly activators | AID 485349; further: nearly all actives have a fitted effect of over 45% in size
#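 hTERT-immortalized A-T patient fibroblasts (F2112), 500 cells/well in OPTI-MEM, 1% FBS, got compounds for 60 min, then NCS for 30 min at 37C. Lysates were then assayed for phospho-KAP-1 by AlphaLISA (anti-pKAP1 donor, anti-KAP1 acceptor beads), 6 hr at 25C.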
# MCF10A rerep: inducers of DNA re-replication in MCF 10A breast cells; 350,000 tested, 2.9% active; Potency, µM (highest dose often 46.1 µM), most hits filed as activators; MCF 10A DNA re-replication, Hoechst nuclear intensity, 48 h; AID 624296; further: nearly all actives have a fitted effect of over 50% in size
# Mito fusion act: mitochondrial division inhibition or fusion activation; S. cerevisiae fusion-defective mutant growth rescue, CellTiterGlo 48 h; AID 485298; 320,000 tested, 0.23% active; Potency, µM (series often up to 46.1 µM), hits mostly activators; further: nearly all actives have a fitted effect of over 45% in size
#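 Compounds are tested for their ability to restore growth of mitochondrial fusion-defective yeast strains at non-permissive 37C in YPEG medium over 48 hours. Viability is quantified by luciferase luminescence.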
# Integrin act MD: integrin-mediated muscular dystrophy alleviation activation | alpha7betagal myoblasts, beta-gal FDG fluorescence, 48 h | Potency, µM (titrated, usually from 38.3 µM), most hits filed as activators | 350,000 tested, 0.064% active | AID 624291; further: nearly all actives have a fitted effect of over 60% in size
#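 alpha7betagal+/- myoblasts (passage 13, 250/well) treated 48 h at 37C with compounds at 1:260 dilution of DMSO stock. Lysed, then beta-galactosidase activity read as FDG fluorescence (ex 480/em 540) after 30 min, with pre-read for autofluorescence.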
# Numbers stand for hits; - = inactive; ? = inconclusive; . = no result given; [ ] = dose if it differs, or a comment. Compounds with a hit are over-represented: about 4.2% of the library has one in this group of screens. The call rests on the fitted dose curve; in most records, active means well fitted activation curve with a large enough effect; inconclusive means small, poorly fitted or top-dose-only effect; inactive means no such curve, though single readings can be large or run the other way.
SMILES,SW480 rerep,A-T KAP1 phos,MCF10A rerep,Mito fusion act,Integrin act MD
O=C(CCN1CCc2ccccc2CC1)c1ccc2c(c1)OCCO2,13µM,-,1.3µM,-,-
Cc1ccc(N(C)S(=O)(=O)c2cccc(C(=O)N(C)Cc3cnn(-c4ccccc4)c3)c2)cc1,?,-,20.6µM,-,-
Brc1cc(Br)c2nc(-c3ccc(N4CCOCC4)cc3)ccc2c1,8.2µM,-,9.2µM,-,-
COc1ccc(S(=O)(=O)NCc2ccccn2)cc1NC(=O)c1ccccc1C,7.3µM,-,3.7µM,-,-
CC(=O)c1cccc(NC(=O)C(C)OC(=O)/C=C/c2cccs2)c1 (stereo not drawn),?,-,-,-,-
CC1(C)C(=O)Nc2ccccc2N1C(=O)COC(=O)/C=C/c1ccc(OC(F)F)cc1,-,-,?,-,-
CCc1nc(N2CCC(C)CC2)c2oc3ccccc3c2n1,?,-,18µM,?,-
CC(C)N(C)CCOC(=O)c1ccccc1Br,-,-,-,-,-
O=C(COc1ccc([N+](=O)[O-])cc1)NNC(=O)C1COc2ccccc2O1 (stereo not drawn),.,.,.,.,-
NC(=O)c1nsc(C(=O)N(Cc2ccco2)C(C(=O)NCc2ccc(F)cc2)c2ccc(O)cc2)c1N (stereo not drawn),-,-,-,-,-
CC(OC(=O)c1cc(=O)[nH]c2ccccc12)C(=O)NC1CCCCC1C (stereo not drawn),-,-,-,-,-
N#CC1=C(N)Oc2c(ccc3ccccc23)C1c1cccs1 (stereo not drawn),0.56µM,-,?,-,-
CCOC(=O)c1c(C)oc2c1C(=O)c1ccccc1C2=O,3.7µM,-,-,-,-
Cc1ccc(NC(=S)NC(=O)c2ccc(F)cc2)cc1S(=O)(=O)Nc1cccc(Cl)c1,3.7µM,-,2.6µM,-,-
CCN1C(=O)/C(=C/c2ccc(C)o2)N(C)C1=S,18.4µM,-,?,-,-
Cc1noc(C)c1C(=O)Nc1ccc(S(=O)(=O)N2CCCCC2)cc1,-,-,-,-,-
Cc1ccc(C(=O)c2cc([N+](=O)[O-])ccc2N2CCOCC2)cc1C,.,-,?,-,-
COc1ccc(/C=C2\CCc3c2nc2ccccc2c3C(=O)O)cc1OC,-,-,?,-,-
Cc1c(Br)c([N+](=O)[O-])nn1CC(=O)NC1CCCCCC1,-,-,-,-,-
CCn1c(C)nc2cc(C(=O)NN=Cc3ccc([N+](=O)[O-])cc3)ccc21,-,-,-,.,-
COc1ccc(CC(=O)NCC2(N3CCCCC3)CCCCC2)cc1,23µM,-,?,-,-
Cc1ccc(CNC(=O)c2ccc3nc4[nH]c5ccccc5c4nc3c2)cc1,.,-,.,-,.
O=C(NCc1cccc(OC(F)(F)F)c1)c1cccc2c1C(=O)c1ccc(-c3ccc(F)cc3OCc3ccccc3)cc1S2(=O)=O,-,-,-,.,-
COc1ccc(Cl)cc1NC(=O)CN(C)C(=O)CN1C(=O)NC(C)(c2ccc3ccccc3c2)C1=O (stereo not drawn),-,.,?,.,-
O=C(Nc1ccccn1)c1ccc(Cl)c([N+](=O)[O-])c1,-,-,?,-,-
SMILES,SW480 rerep,A-T KAP1 phos,MCF10A rerep,Mito fusion act,Integrin act MD
CC(C)(C)c1ccc(C(=O)NCCCN2CCN(CCCNC(=O)c3ccc(C(C)(C)C)cc3)CC2)cc1,?,-,16µM,-,-
O=C(CSc1cccc2cccnc12)N1CCCC1,?,-,12µM,-,-
O=C(NC(=S)N(CCO)Cc1ccccc1)c1cc(Br)ccc1Cl,-[1.84 µM],-,-,-,-
COc1ccc(N=C2C(=O)Nc3ccccc32)cc1,?,-,-,-,?
CCCNC(=O)c1c(N)n(-c2cccc(OC)c2)c2nc3ccccc3nc12,?,-,7.3µM,-,-
COC(=O)c1cccc(Nc2nc(-c3cccnc3)nc3ccccc23)c1,-,-,?,-,?
Nc1nonc1-n1nnc(C(=O)N/N=C/c2cccc(Cl)c2Cl)c1CN1CCCC1,21µM,-,?,-,-
CN(Cc1cnn(Cc2ccccc2)c1)C(=O)c1cccc(S(=O)(=O)N2CCOCC2)c1,18µM,-,?,-,-
C=C(NC(=O)C(=C)NC(=O)c1csc(C2=N[C@@H]3c4csc(n4)[C@@H]4NC(=O)c5csc(n5)[C@@H]([C@](C)(O)[C@H](C)O)NC(=O)[C@@H]5CSC(=N5)/C(=C/C)NC(=O)[C@@H]([C@H](C)O)NC(=O)c5csc(n5)[C@]3(CC2)NC(=O)[C@@H](C)NC(=O)C(=C)NC(=O)[C@@H](C)NC(=O)[C@@H]([C@@H](C)CC)N[C@H]2C=Cc3c([C@H](C)O)cc(nc3[C@@H]2O)C(=O)O[C@H]4C)n1)C(N)=O,7.2µM,.,8.1µM,.,.
S=C(NCc1cccs1)Nc1cc(Cl)cc(Cl)c1,?,-,23µM,-,-
N=c1c(C(=O)NC2CCCC2)cc2c(=O)n3ccccc3nc2n1CC1CCCO1 (stereo not drawn),?,-,?,-,-
Cn1c(/N=C(\N)c2ccccc2)nc2ccccc21,.,.,.,.,-
CC(C)=CCC/C(C)=C/CNC(=O)C[C@H]1C[C@H](C(=O)N2CCOCC2)[C@@]2(CCC3CCCC3)c3[nH]c4cc(CCC(=O)N(C)C)ccc4c3CCN2C1=O,?,-,15µM,.,-
Clc1ccc(Oc2cnns2)c(Cl)c1,-,-,-,-,-
N#Cc1c(NC(=O)C2CC2)sc2c1CCCCC2,-,-,?,15.8µM,-
Cc1cc(=O)[nH]c(N/N=C/c2ccccn2)n1,4.11µM,-,?,-,-
COc1ccc(CC(=O)NCC2CCCCC2)cc1OC,5.8µM,-,-,?,-
CC(=O)NC(Nc1nc2c(s1)CCCC2)(C(F)(F)F)C(F)(F)F,4.1µM,-,-,-,-
CCn1c2ccccc2c2cc(NC(=O)COc3ccccc3OC)ccc21,15µM,-,5.8µM,?,-
CCCCCCc1cc2cc(S(=O)(=O)c3ccc(F)c(Cl)c3)c(=O)oc2cc1O,2.6µM,28µM,?,-,-
OC(c1ccccc1)C(Nc1ccccn1)c1ccccc1 (stereo not drawn),-,.,-,.,-
Cc1nn(CC(=O)Nc2ccc3c(c2)nc(CCN2CCCCC2)n3C)c(=O)c2ccccc12,?,-,16µM,-,-
CCN(CC)S(=O)(=O)c1cnccc1N1CCN(c2cccc(Cl)c2)CC1,-,-,?,13µM,-
COC(=O)C(C(=O)OC)C(C[N+](=O)[O-])c1ccc(OC)c(OC)c1 (stereo not drawn),-,-,-,-,-
COc1ccc(Nc2nc(C)nc3c2oc2ccccc23)c(OC)c1,?,-,15µM,-,-
CCc1ccc(/C=N/NC(=O)c2cc(-c3ccncc3)nc3ccccc23)s1,3.7µM,-,1µM,-,-
N#CC1=C2SCC(O)(c3ccccc3)N2C(=O)CC1c1ccccc1F (stereo not drawn),?,.,23.1µM,-,-
Cn1c(=O)c2c(nc(NNC(=O)C(F)(F)F)n2C)n(C)c1=O,-,-,-,-,-
O=C(CC1SC(=Nc2ccccc2)N(Cc2ccccn2)C1=O)Nc1ccc(Br)cc1 (stereo not drawn),16µM,-,23µM,-,-
